Cy5 interf NS3h: enhances or quenches Cy5 fluorescence in NS3h assay | Cy5-dT15 DNA with NS3h, fluorescence interference; actives lie on both sides; signal over control mean, under 1 quenches | fluorescence interference ratio at 100 µM | 6% of 16,000 active;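 active = compound fluorescence over control fluorescence at most 0.8, a quencher, or at least a set upper limit, an enhancer; inactive = ratio between 0.8 and the set upper limit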
NS3h inh CB: hepatitis C NS3 helicase inhibition, primary screen; NS3h Cy5-dT15 DNA binding, fluorescence polarization; inhibition, % at 100 µM; 1.6% of 16,000 active;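 active = inhibition above the average over every tested compound plus 3 SD, cut at about 40% in these data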
An asterisk follows results filed as active. A selection: hits, their analogues and other compounds. The true share with any hit is near 6.8%.

SMILES	Cy5 interf NS3h	NS3h inh CB
COc1ccc(NC(=O)c2cccc(Cl)c2)cc1	1.1	9
O=C(NCC(c1ccccc1)c1ccccc1)Nc1cccc(Cl)c1	1	3
COc1ccccc1CNC(=O)c1ccc(CN(c2ccccc2)S(C)(=O)=O)cc1	0.97	7
CC1CCN(C(=O)c2ccccc2)CC1	0.68*	-2
C/C(=N/N1CCN(Cc2ccc(C)cc2)CC1)c1ccccc1O	0.98	10
COc1ccc(CN2C(=O)NC(=O)/C(=C\C=C\c3ccccc3)C2=O)cc1	1.9*	-27
O=C(NC(NC(=S)Nc1ccccc1[N+](=O)[O-])C(Cl)(Cl)Cl)c1ccco1 (configuration not stated)	0.7*	12
CC(=O)Nc1ccc(NC(=O)c2ccc(Cl)c(Cl)c2)cc1	1.2*	17
COc1cc(NS(=O)(=O)c2ccc(N/C=C\C(=O)c3ccc4ccccc4c3)cc2)nc(OC)n1	1.1	7
O=C1/C(=C\c2ccccc2OS(=O)(=O)c2ccccc2[N+](=O)[O-])SC(=S)N1Cc1ccccc1	1	5
CCOC(=O)C1CCCN(C2CC(=O)N(c3ccc(C)cc3)C2=O)C1 (configuration not stated)	1.2*	7
CCCOc1ccc(C2C3=C(CC(C)(C)CC3=O)OC3=C2C(=O)CC(C)(C)C3)cc1OCC	0.78*	9
O=C(c1nn2c(c1Br)NC(c1cccs1)CC2C(F)(F)F)N1CCCC1 (configuration not stated)	0.51*	15
Cc1cc(Br)ccc1N1C(=O)/C(=C/c2cc(C)n(C)c2C)C(=O)NC1=S	1.2*	-12
CCOc1ccc(C(=O)Nc2cccc([N+](=O)[O-])c2)cc1Cl	0.57*	2
Cc1ccc(N(CC(=O)NCc2cccnc2)S(C)(=O)=O)cc1	1.1	1
CSc1nc(-c2ccccc2)nc2[nH]ccc(=O)c12	0.69*	10
CCCC(=O)Nc1cc(OC)ccc1OC	0.74*	16
O=C(O)C(C(=O)O)C1c2ccccc2Oc2ccccc21	1	12
O=C1/C(=C/C(Cl)=C/c2ccc([N+](=O)[O-])cc2)SC(=S)N1c1ccc(O)cc1	1	3
O=C(Nc1ccc(NC(=O)c2ccc3ccccc3c2)cc1)c1ccccc1	1	6
CCOc1ccc(C(=O)Nc2ccc(N3CCOCC3)c(Cl)c2)cc1Cl	0.98	10
Cc1ccc(-c2nc3cc(Cl)ccc3o2)cc1NC(=O)c1ccc2c(c1)OCCO2	1.2	-4
Cc1c(OCC(N)=O)ccc2c1oc(=O)c1ccccc12	1.1	7
CCN1C(=O)/C(=C\c2cn(-c3ccccc3)nc2-c2ccc(Br)cc2)SC1=S	1.1	7
SMILES	Cy5 interf NS3h	NS3h inh CB
O=[N+]([O-])c1ccc(-c2cn3c(n2)sc2ccccc23)cc1	0.65*	2
NC(=O)c1ccc(NC(=O)CCC(=O)O)cc1	1.1	1
O=C(Nc1ccc(-c2nc3ccccc3o2)c(O)c1)c1ccc(-c2cccc([N+](=O)[O-])c2)o1	0.77*	-26
Cc1ccc(S(=O)(=O)C(CC(=O)c2ccc(Cl)cc2)c2ccccc2)cc1 (configuration not stated)	0.98	2
COc1ccc([N+](=O)[O-])cc1-c1ccc(/C=C2\C(=O)NC(=O)N(c3ccc(Cl)cc3)C2=O)o1	1.1	20
O=C(COc1ccc2c(c1)oc(=O)c1ccccc12)OCc1ccccc1	0.94	-1
CC(=O)Nc1cc(-c2nc3ccccc3s2)ccc1Cl	0.74*	8
CC12CC3(C)CC(C)(C1)CC(C(=O)NN)(C2)C3	1	1
CCOc1cc(/C=c2\sc3nc4ccccc4n3c2=O)cc(Cl)c1OCCOc1ccccc1C	1	1
CCCCOC(=O)c1ccc(NC(=O)C2CC(C)=C(C)CC2C(=O)O)cc1 (configuration not stated)	1	3
CCOC(=O)c1c(NC(=O)Cn2nc(C(F)(F)F)cc2C)sc2c1CCC(C)C2 (configuration not stated)	0.98	6
CN(C)/C=C\C=C\C(=O)C1C2CC3CC(C2)CC1C3 (configuration not stated)	0.94	9
COCCCNC(=O)CN(c1cccc(C(F)(F)F)c1)S(C)(=O)=O	1.1	1
Cn1cnc2cc(Nc3nnc(-c4ccccc4)c4ccccc34)ccc21	1	-4
O=C(c1ccc(Cl)c(Cl)c1)N1CCN(c2ccc([N+](=O)[O-])c(N3CCOCC3)c2)CC1	0.65*	22
O=C(NCCO)C(=O)Nc1ccc(F)cc1	0.97	-14
O=C(Nc1cccc(O)c1)/C(=C/c1cccc([N+](=O)[O-])c1)NC(=O)c1ccccc1	0.89	10
COc1ccc(C2C(=C(O)c3ccc(C)cc3)C(=O)C(=O)N2c2ncc(S(=O)(=O)c3ccc([N+](=O)[O-])cc3)s2)cc1 (configuration not stated)	0.84	14
CN(C)c1ccc(/C=N\N2C(=O)/C(=C/c3ccc(N(C)C)cc3)SC2=S)cc1	0.97	-5
Cc1cc(OCC(=O)Nc2cccc(Br)c2)ccc1Cl	0.95	4
O=C(c1cnn2c1NC(c1ccco1)CC2C(F)(F)F)N1CCN(Cc2ccccc2)CC1 (configuration not stated)	0.7*	5
Cc1cccc(N2C(=O)C(=O)C(=C(O)c3ccccc3)C2c2ccccc2)n1 (configuration not stated)	1	2
O=C(Nc1ccccc1C(=O)Nc1ccc(Br)cc1)c1ccccc1	0.96	17
Cc1cc(/C=C2/NC(=S)NC2=O)c(C)n1-c1ccc(C(C)(C)C)cc1	1.1	24
O=C1C2CCCCC2C(=O)N1c1nc2ccccc2s1 (configuration not stated)	0.85	-6
SMILES	Cy5 interf NS3h	NS3h inh CB
O=C(Nc1nnc(SCc2ccccc2)s1)c1cccc2ccccc12	1	-2
Cc1cc([N+](=O)[O-])ccc1-c1ccc(C(=O)Nc2ccc(Cl)cn2)o1	0.77*	-14
O=C(O)CCC(=O)Nc1ccc(S(=O)(=O)N2CCCCCC2)cc1	0.95	-6
COCCNC(=O)CN(c1ccc(C)cc1)S(=O)(=O)c1ccc(SC)cc1	0.92	4
O=C(c1cc(F)c(F)cc1Cl)N1CCN(c2ccc([N+](=O)[O-])c3ncccc23)CC1	1	12
CC(=O)Nc1ccc(NC(=O)c2ccc(C)cc2)cc1	1	4
O=C1NC(=S)N/C1=C\c1ccc(Oc2ccc([N+](=O)[O-])cn2)cc1	0.98	-1
O=C(Nc1ccc(Cl)cc1Cl)c1nn2c(c1Br)NC(c1ccccc1)CC2C(F)(F)F (configuration not stated)	0.93	8
COc1cc(C(=O)NCc2ccc(C)cc2)c([N+](=O)[O-])cc1OC	0.69*	16
CC(=O)c1ccc(NC(=S)NC(NC(=O)c2ccc(C)cc2)C(Cl)(Cl)Cl)cc1 (configuration not stated)	0.99	-8
Cc1ccc2cccc(OC(=O)c3ccc(Br)o3)c2n1	1	1
CS(=O)(=O)c1ccc2nc(NC(=O)c3ccccc3)sc2c1	1.1	13
O=c1c2cc3c(=O)n(-c4ccc(S)cc4)c(=O)c3cc2c(=O)n1-c1ccc(S)cc1	0.7*	4
O=[N+]([O-])c1ccc2c(c1)S(=O)(=O)N=C2Nc1cccc(Cl)c1	0.73*	-10
CC(C(=O)O)N1C(=O)/C(=C/c2ccccc2)SC1=S (configuration not stated)	1.2*	2
CCC(C(=O)Nc1cccc(C)c1)c1ccccc1 (configuration not stated)	0.96	10
COc1ccc(/C=C/C(=O)c2ccc(Cl)cc2)c(OC)c1	0.97	4
